Results taken from PubChem BioAssay (NCI).
The panel holds about 83,000 compounds, 20% with a hit somewhere; the sample as a whole holds those more often.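 Interpretation: 100, growth as untreated; towards 0, rising growth inhibition; 0, no net growth; 0 to -100, cell death. Compounds scoring below 10 were considered active.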 Active and inactive are the calls of the source.

Experiments:
Assay in all cases: NCI-60 one-dose screen, 48 h (100 = growth as untreated, 0 = no growth, -100 = all killed)
Details in all cases: 10 µM unless noted
NCI-H23 lung = system: NCI-H23 lung
NCI-H226 lung = system: NCI-H226 lung
NCI-H322M lung = system: NCI-H322M lung
HOP-62 NSCLC = system: HOP-62 NSCLC
NCI-H460 lung = system: NCI-H460 lung
HOP-92 NSCLC = system: HOP-92 NSCLC
NCI-H522 lung = system: NCI-H522 lung
A549/ATCC NSCLC = system: A549/ATCC NSCLC
786-0 renal = system: 786-0 renal
COLO 205 colon = system: COLO 205 colon
DU-145 prostate = system: DU-145 prostate
K-562 leukemia = system: K-562 leukemia
MALME-3M melanoma = system: MALME-3M melanoma
MDA-MB-231 breast = system: MDA-MB-231 breast
RXF 393 renal = system: RXF 393 renal
SF-268 CNS = system: SF-268 CNS
SF-295 CNS = system: SF-295 CNS
SF-539 CNS = system: SF-539 CNS
UACC-257 melanoma = system: UACC-257 melanoma
M14 melanoma = system: M14 melanoma

Measured: growth

COc1ccc(OC)c(C(=O)/C=C/c2cc3c(c(OC)c2OC)OCO3)c1
inactive: NCI-H23 lung 57.8% | NCI-H226 lung 92% | NCI-H322M lung 71.1% | HOP-62 NSCLC 101% | NCI-H460 lung 50.1% | HOP-92 NSCLC 62.2% | NCI-H522 lung 74.3% | A549/ATCC NSCLC 62.7% | 786-0 renal 100% | COLO 205 colon 95.8% | DU-145 prostate 41.7% | K-562 leukemia 29.7% | MALME-3M melanoma 80.9% | MDA-MB-231 breast 83.2% | RXF 393 renal 63.9% | SF-268 CNS 63.2% | SF-295 CNS 84.1% | SF-539 CNS 87.6% | UACC-257 melanoma 72.5% | M14 melanoma 78.6%

Cc1ccc(-c2nc3nc(-c4ccc(F)cc4)nc(N4CCNCC4)c3o2)cc1
inactive: NCI-H23 lung 94.4% | NCI-H226 lung 116% | NCI-H322M lung 87.7% | HOP-62 NSCLC 77.6% | HOP-92 NSCLC 90.8% | NCI-H522 lung 79.8% | A549/ATCC NSCLC 27.2% | DU-145 prostate 41.7% | MALME-3M melanoma 107% | RXF 393 renal 109% | SF-268 CNS 96.7% | SF-295 CNS 91.6% | UACC-257 melanoma 105%
active: NCI-H460 lung -84.6% | 786-0 renal -92.8% | COLO 205 colon -78.1% | K-562 leukemia -53.1% | MDA-MB-231 breast -29.1% | SF-539 CNS -72.3% | M14 melanoma -70.9%

COc1cc(-c2nc(SCC(C)C)nc(Nc3cccc4ccccc34)c2C#N)cc(OC)c1OC
inactive: NCI-H23 lung 102% | NCI-H226 lung 82.5% | NCI-H322M lung 101% | HOP-62 NSCLC 87.2% | NCI-H460 lung 82.3% | HOP-92 NSCLC 92.9% | NCI-H522 lung 89.2% | A549/ATCC NSCLC 88.4% | 786-0 renal 103% | COLO 205 colon 95.3% | DU-145 prostate 94.4% | K-562 leukemia 57% | MALME-3M melanoma 87.7% | MDA-MB-231 breast 57.1% | RXF 393 renal 119% | SF-268 CNS 92.6% | SF-295 CNS 101% | SF-539 CNS 101% | UACC-257 melanoma 106% | M14 melanoma 103%

CC(=O)N1N=C(c2ccc(Nc3nc(Nc4ccc(Cl)cc4)nc(Nc4ccc(Cl)cc4)n3)cc2)CC1c1ccco1 (stereo not given)
inactive: NCI-H23 lung 85.4% | NCI-H226 lung 100% | NCI-H322M lung 103% | HOP-62 NSCLC 91.9% | NCI-H460 lung 96.9% | HOP-92 NSCLC 99.9% | NCI-H522 lung 68.4% | A549/ATCC NSCLC 72.1% | 786-0 renal 86.7% | COLO 205 colon 109% | DU-145 prostate 107% | K-562 leukemia 79.5% | MALME-3M melanoma 97.9% | MDA-MB-231 breast 92.7% | RXF 393 renal 71.1% | SF-268 CNS 103% | SF-295 CNS 92.8% | SF-539 CNS 96% | UACC-257 melanoma 96.4% | M14 melanoma 90.5%

COc1ccc2cc(-c3ccc(NC(C)=O)c(=O)o3)ccc2c1
inactive: NCI-H23 lung 94.4% | NCI-H226 lung 94.4% | NCI-H322M lung 92.2% | HOP-62 NSCLC 94.3% | NCI-H460 lung 100% | HOP-92 NSCLC 97.8% | NCI-H522 lung 78.8% | A549/ATCC NSCLC 87.5% | 786-0 renal 98.8% | COLO 205 colon 115% | DU-145 prostate 103% | K-562 leukemia 81.4% | MALME-3M melanoma 101% | MDA-MB-231 breast 110% | RXF 393 renal 98.3% | SF-268 CNS 95.5% | SF-295 CNS 100% | SF-539 CNS 96.7% | UACC-257 melanoma 89.3% | M14 melanoma 94.3%

OCc1cccc(-c2ccc3ncc(-c4nc(NC5CC5)ncc4F)n3c2)c1
active: NCI-H23 lung -16.3% | NCI-H226 lung 2.19% | NCI-H322M lung -6.44% | HOP-62 NSCLC 2.21% | NCI-H460 lung -4.33% | HOP-92 NSCLC -13.9% | NCI-H522 lung -13.9% | A549/ATCC NSCLC -8.48% | 786-0 renal 6.46% | COLO 205 colon -39.7% | DU-145 prostate 2.04% | K-562 leukemia 4.91% | MALME-3M melanoma -69% | MDA-MB-231 breast -15.6% | RXF 393 renal -44.3% | SF-268 CNS -24.5% | SF-295 CNS 4.24% | SF-539 CNS -61.2% | UACC-257 melanoma -29.9% | M14 melanoma -39.4%

COc1ccc(C(=S)N2CCN(c3ccccc3Cl)CC2)cc1OC
inactive: NCI-H23 lung 117% | NCI-H226 lung 98.1% | NCI-H322M lung 86.6% | HOP-62 NSCLC 90.9% | NCI-H460 lung 115% | HOP-92 NSCLC 86% | NCI-H522 lung 85.8% | A549/ATCC NSCLC 115% | 786-0 renal 97.5% | COLO 205 colon 99.5% | DU-145 prostate 111% | K-562 leukemia 106% | MALME-3M melanoma 90.8% | MDA-MB-231 breast 102% | RXF 393 renal 111% | SF-268 CNS 99.4% | SF-295 CNS 91.7% | SF-539 CNS 99.4% | UACC-257 melanoma 104% | M14 melanoma 92.8%
